Some test systems named below: HCT-15 colon; HT29 colon; SNB-75 CNS; SNB-19 CNS; U251 CNS; PC-3 prostate; SK-MEL-5 melanoma; UACC-62 melanoma; LOX IMVI melanoma; SK-MEL-28 melanoma; SK-MEL-2 melanoma; SN12C renal; UO-31 renal; TK-10 renal; ACHN renal; CAKI-1 renal; A498 renal; MOLT-4 leukemia; CCRF-CEM leukemia.
Test in all cases: NCI-60 one-dose screen, 48 h (100 = growth as untreated, 0 = no growth, -100 = all killed)
Holding throughout (conditions): 10 µM unless noted

Compounds without any hit were thinned out: in the full panel of roughly 83,000, 20% have a hit.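 Results are percent growth after 48 hours of single-concentration exposure. 100 means growth as in untreated cells, lower positive values show inhibition; negative values down to -100 show cell death.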 Unmarked numbers belong to inactive results. Active and inactive are the calls of the source. How the source made its calls: active means growth percent below 10; inactive means the rest.

As for `COc1cc(Cn2c(-c3nonc3N)nc3ccccc32)ccc1C`, the growth is 19.5% in the experiment on HCT-15 colon; 0.109% (active) with HT29 colon; -0.424% (active) with SNB-75 CNS; 53.8% with SNB-19 CNS; 21.6% in the experiment with U251 CNS; 24.4% with PC-3 prostate. Moreover, the growth is 19.1% in the experiment with SK-MEL-5 melanoma; 37.9% with UACC-62 melanoma; 42.6% in the experiment with LOX IMVI melanoma; 51.6% with SK-MEL-28 melanoma; 20.5% in the experiment on SK-MEL-2 melanoma; 36% with SN12C renal. The growth with UO-31 renal was 48.3%; in the experiment with TK-10 renal, 54%; in the experiment with ACHN renal, 41.2%; with CAKI-1 renal, 46%; with A498 renal, 6.72% (active); in the experiment with MOLT-4 leukemia, 21.2%.

For the compound `COc1ccc(/C=c2\sc3n(c2=O)C2C(NN=3)N(C)C(=O)N2C)cc1` (centres undefined), the growth was 28.5% in the experiment with HCT-15 colon; 8.76% (active) in the experiment with HT29 colon; -20.5% (active) in the experiment with SNB-75 CNS; 33.9% in the experiment with SNB-19 CNS; 29.3% in the experiment on U251 CNS; 25.4% with PC-3 prostate. The growth with SK-MEL-5 melanoma is 6.02% (active); with UACC-62 melanoma, 41.9%; in the experiment with LOX IMVI melanoma, 44.3%; with SK-MEL-28 melanoma, 54.7%; with SK-MEL-2 melanoma it was 39.6%; in the experiment with SN12C renal, 42.3%. For the same compound, the growth in the experiment with UO-31 renal was 46.4%; in the experiment on TK-10 renal, 54.8%; in the experiment with ACHN renal it was 45%; with CAKI-1 renal, 31.5%; with A498 renal, -21.3% (active); with MOLT-4 leukemia it was 26.5%.

Take `O=S(=O)(NCCCNc1nccc(-c2c(-c3ccc(O)cc3)nc3sccn23)n1)c1ccc(F)cc1`: the growth in the experiment with HCT-15 colon is 10% (active); with HT29 colon, 7.73% (active); in the experiment on SNB-75 CNS it was 17.8%; in the experiment with SNB-19 CNS it was 35.1%; in the experiment with U251 CNS, 11.1%; in the experiment with PC-3 prostate, 19.3%. In addition, the growth is -85.1% (active) with SK-MEL-5 melanoma; -1.06% (active) in the experiment with UACC-62 melanoma; -29.4% (active) with LOX IMVI melanoma; -6.84% (active) with SK-MEL-28 melanoma; -42.5% (active) in the experiment on SK-MEL-2 melanoma; 10% with SN12C renal. Moreover, the growth with UO-31 renal was 9.16% (active); in the experiment with TK-10 renal it was 26.6%; with ACHN renal, -5.95% (active); in the experiment with CAKI-1 renal it was 11.6%; with CCRF-CEM leukemia, 8.07% (active); in the experiment on MOLT-4 leukemia, 2.05% (active).

As for `C=CCOc1cccc(/C=C/C(=O)c2sc(Nc3cccnc3)nc2C)c1`, the growth was 33.5% in the experiment with HCT-15 colon; 16.8% with HT29 colon; 2.22% (active) in the experiment with SNB-75 CNS; 57.7% in the experiment with SNB-19 CNS; 50.7% in the experiment on U251 CNS; 44.6% with PC-3 prostate. In addition, the growth is 74.9% in the experiment on SK-MEL-5 melanoma; 59.9% in the experiment on UACC-62 melanoma; 32.9% with LOX IMVI melanoma; 87.1% in the experiment with SK-MEL-28 melanoma; 84.4% with SK-MEL-2 melanoma; 40.9% in the experiment on SN12C renal. For the same compound, the growth in the experiment with UO-31 renal is 47.7%; in the experiment with TK-10 renal, 113%; with ACHN renal, 54.3%; in the experiment with CAKI-1 renal it was 81%; with CCRF-CEM leukemia, 15.2%; with MOLT-4 leukemia, 76.3%.

In the case of `COc1cccc(-c2nc3sccn3c2-c2ccnc(NCCCNS(=O)(=O)c3ccc(F)cc3)n2)c1`, the growth in the experiment with HCT-15 colon was 18.1%; with HT29 colon it was 26.7%; in the experiment on SNB-75 CNS it was 66.8%; in the experiment on SNB-19 CNS it was 78.4%; in the experiment with U251 CNS, 49.6%; in the experiment on PC-3 prostate it was 47.7%. Further, the growth is 7.26% (active) in the experiment with SK-MEL-5 melanoma; 6.83% (active) with UACC-62 melanoma; 14.4% with LOX IMVI melanoma; 38.1% in the experiment with SK-MEL-28 melanoma; 40.8% in the experiment with SK-MEL-2 melanoma; 36.8% in the experiment on SN12C renal. The growth with UO-31 renal is 12.5%; in the experiment with TK-10 renal, 66.2%; in the experiment with ACHN renal it was 21.8%; in the experiment on CAKI-1 renal, 30.9%; in the experiment on CCRF-CEM leukemia it was 24.6%; in the experiment on MOLT-4 leukemia, 23.2%.

Take `CCOC(=O)C1=C(C)NC(=O)NC1c1ccc(OCC(=O)N/N=C/c2ccc(Cl)cc2)cc1` (centres undefined): the growth in the experiment on HCT-15 colon is 97.5%; in the experiment on HT29 colon, 94.3%; with SNB-75 CNS it was 79.1%; in the experiment with SNB-19 CNS, 89.5%; in the experiment with U251 CNS, 91.9%; in the experiment on PC-3 prostate it was 89%. Besides, the growth was 97.1% in the experiment with SK-MEL-5 melanoma; 87.3% with UACC-62 melanoma; 98.2% with LOX IMVI melanoma; 105% in the experiment with SK-MEL-28 melanoma; 94.3% in the experiment on SK-MEL-2 melanoma; 97% in the experiment with SN12C renal. The growth in the experiment on UO-31 renal is 93.7%; in the experiment with TK-10 renal, 99%; in the experiment with ACHN renal it was 96.8%; with CAKI-1 renal, 99.8%; in the experiment on CCRF-CEM leukemia it was 92.1%; with MOLT-4 leukemia it was 92.3%.

As for `Clc1ccc2c(c1)NC1(CCSc3ccccc31)n1nccc1-2` (centres undefined), the growth with HCT-15 colon was 98.5%; with HT29 colon, 90.9%; in the experiment on SNB-75 CNS, 95.5%; in the experiment with SNB-19 CNS, 102%; with U251 CNS it was 88.6%; with PC-3 prostate, 81%. For the same compound, the growth is 99.4% in the experiment on SK-MEL-5 melanoma; 94.7% in the experiment on UACC-62 melanoma; 92.3% in the experiment on LOX IMVI melanoma; 98.4% with SK-MEL-28 melanoma; 98.7% in the experiment on SK-MEL-2 melanoma; 104% in the experiment on SN12C renal. Further, the growth was 83.5% with UO-31 renal; 96.7% in the experiment on TK-10 renal; 100% in the experiment with ACHN renal; 96.3% with CAKI-1 renal; 95.7% in the experiment with CCRF-CEM leukemia; 90.9% in the experiment with MOLT-4 leukemia.

For the compound `C=C1C(=O)O[C@H]2[C@H]1CC/C(Cn1cc(-c3ccsc3)nn1)=C\CC[C@@]1(C)O[C@@H]21`, the growth in the experiment with HCT-15 colon is -77.5% (active); in the experiment with HT29 colon it was -68.5% (active); in the experiment with SNB-75 CNS, 21.7%; in the experiment with SNB-19 CNS, 59.8%; with U251 CNS, 4.91% (active); in the experiment on PC-3 prostate, -20.4% (active). Besides, the growth in the experiment with SK-MEL-5 melanoma is -42.1% (active); with UACC-62 melanoma, -55.7% (active); in the experiment with LOX IMVI melanoma it was -94.3% (active); in the experiment on SK-MEL-28 melanoma it was -54% (active); with SK-MEL-2 melanoma, -21.5% (active); in the experiment on SN12C renal it was -18.3% (active). Moreover, the growth is -91.5% (active) with UO-31 renal; -50.6% (active) with TK-10 renal; -90.5% (active) in the experiment on ACHN renal; -53.5% (active) in the experiment with CAKI-1 renal; -24.7% (active) in the experiment on CCRF-CEM leukemia; -13.3% (active) with MOLT-4 leukemia.

The values are drawn from PubChem BioAssay (NCI).
